Among the data in PubChem BioAssay (EPA / NIEHS) are outcome and AC50 values, retold here.

A short description of experiment [1]: ATG_CRE_CIS: Attagene CIS-FACTORIAL HepG2 Assay for human cAMP Responsive Element (CRE) binding protein 3 (AID 2282926). The settings on record: HepG2 CRE cis-reporter, Attagene multiplexed mRNA; actives raise or lower the signal. A digest of the protocol:
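Capillary electrophoresis of 6-FAM-labelled, HpaI-digested PCR products quantified reporter transcripts. These came from HepG2 transiently transfected with cis-element reporters and exposed to test chemicals for 24 hours, with DMSO defining baseline activity.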

Experiment [2] can be described thus: ATG_CMV_CIS: Attagene CIS-FACTORIAL HepG2 Assay for human CMV (Internal Marker) (AID 2282928).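 Also: endpoint acts as a background internal control marker rather than a target.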 The note with it: HepG2 CMV promoter reporter, transcription factor profiling; actives raise or lower the signal. A digest of the protocol: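 Reporter transcripts from transfected HepG2 cells are isolated after 24 h of chemical dosing, reverse-transcribed and amplified. Fragments labeled with 6-FAM are cut with HpaI and quantified by capillary electrophoresis; DMSO defines baseline.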

Experiment [3] can be described thus: ATG_Ets_CIS: Attagene CIS-FACTORIAL HepG2 Assay for human Erythroblast Transformation Specific (ETS) (AID 2282941). The note with it: HepG2 ETS cis-reporter transcription, actives raise or lower the signal. A digest of the protocol:
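Bidirectional fit versus DMSO of reporter mRNA signal, detected by RT-PCR and capillary electrophoresis in HepG2 cells transiently transfected with cis-element reporters and dosed 24 h.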

Experiment [4] deals with Hepatocyte nuclear factor 3-beta (Homo sapiens) (UniProt Q9Y261). The experiment in a line: ATG_FoxA2_CIS: Attagene CIS-FACTORIAL HepG2 Assay for human Forkhead box A2 (FOXA2) (AID 2282942). The note with it: HepG2 cis-reporter transcription factor activity, 24 h; actives raise or lower the signal. The essentials: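 Endogenous transcription factor activity is captured via cis-element-driven reporter transcripts in transfected HepG2. Total RNA taken at 24 h post-dosing; labelled RT-PCR products resolved by capillary electrophoresis. Gain or loss fitted versus DMSO.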
Hepatocyte nuclear factor 3-beta (Homo sapiens), sequence (Q9Y261 whole entry, looked up): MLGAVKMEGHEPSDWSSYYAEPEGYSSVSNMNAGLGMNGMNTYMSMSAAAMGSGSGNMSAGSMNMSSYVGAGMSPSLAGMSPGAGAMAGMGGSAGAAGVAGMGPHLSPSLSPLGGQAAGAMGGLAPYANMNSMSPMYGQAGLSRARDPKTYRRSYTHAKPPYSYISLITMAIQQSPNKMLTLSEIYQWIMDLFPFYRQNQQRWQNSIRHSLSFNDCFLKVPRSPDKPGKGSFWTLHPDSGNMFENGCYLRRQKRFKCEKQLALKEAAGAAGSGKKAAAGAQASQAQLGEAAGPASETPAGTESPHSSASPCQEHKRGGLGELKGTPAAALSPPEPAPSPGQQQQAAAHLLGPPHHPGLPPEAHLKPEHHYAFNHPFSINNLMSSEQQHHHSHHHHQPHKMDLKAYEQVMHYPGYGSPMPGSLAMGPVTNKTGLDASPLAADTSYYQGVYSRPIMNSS

Experiment [5] in a line: ATG_GATA_CIS: Attagene CIS-FACTORIAL HepG2 Assay for human GATA Binding Protein (AID 2282944). The settings on record: HepG2 GATA cis-element reporter, Attagene multiplex mRNA; actives raise or lower the signal. A digest of the protocol:
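Transient MRTU transfection, HepG2, 24 h compound exposure. Total RNA → oligo(dT) RT → PCR → 6-FAM primer extension → HpaI cut → CE. Bidirectional fit vs DMSO.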

Experiment [6] addresses Hypoxia-inducible factor 1-alpha (Homo sapiens) (UniProt Q16665). The experiment in a line: ATG_HIF1a_CIS: Attagene CIS-FACTORIAL HepG2 Assay for human Hypoxia Inducible Factor 1 (HIF1A) (AID 2282951). The settings on record: HepG2 Attagene cis-factorial HIF1a reporter transcription; actives raise or lower the signal. The essentials:
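Activity is fitted in both directions relative to DMSO. Reporter transcripts are read by RT-PCR, fluorescent primer extension and capillary electrophoresis after 24 h chemical treatment. The cells are HepG2 carrying transiently transfected cis-element-driven reporter units responding to endogenous factors.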

The target in experiment [7] is Hepatocyte nuclear factor 6 (Homo sapiens) (UniProt Q9UBC0). The experiment in a line: ATG_HNF6_CIS: Attagene CIS-FACTORIAL HepG2 Assay for human Hepatocyte Nuclear Factor 6 (HNF6) (AID 2282952). The note with it: HepG2 Attagene cis-factorial HNF6 reporter transcription; actives raise or lower the signal. A digest of the protocol:
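Activity values derive from bidirectional fitting against DMSO of reporter mRNA levels, measured by capillary electrophoresis of labelled RT-PCR products from HepG2 cells exposed 24 h.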

Experiment [8] addresses Heat shock factor protein 1 (Homo sapiens) (UniProt Q00613). The experiment in a line: ATG_HSE_CIS: Attagene CIS-FACTORIAL HepG2 Assay for human Heat Shock Transcription Factor 1 (HSE) (AID 2282953). The settings on record: HepG2 HSE cis-reporter, Attagene RNA transcription; actives raise or lower the signal. The essentials: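 HepG2, transient MRTU transfection, cis-promoter reporters (endogenous TF activity). 24 h compound. RNA → oligo(dT) RT → PCR → 6-FAM primer extension → HpaI cut → CE. Bidirectional fit vs DMSO.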

The nature of experiment [9]: ATG_MRE_CIS: Attagene CIS-FACTORIAL HepG2 Assay for human Metal Responsive Element (MRE) (AID 2282954). The note with it: HepG2 MRE cis-reporter transcription, Attagene multiplex; actives raise or lower the signal. A digest of the protocol:
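RT-PCR/capillary electrophoresis readout of reporter mRNA, 24 h post-dosing, in HepG2 cells transfected with multiplexed cis-regulated reporter constructs. Gain or loss of signal fitted bidirectionally against DMSO baseline.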

The target in experiment [10] is Paired box protein Pax-6 (Homo sapiens) (UniProt P26367). The experiment in a line: ATG_Pax6_CIS: Attagene CIS-FACTORIAL HepG2 Assay for human Paired Box 6 (PAX6) (AID 2282956). The settings on record: HepG2 CIS-FACTORIAL PAX6 reporter transcription, RNA readout; actives raise or lower the signal. The essentials:
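DMSO-referenced bidirectional fits of reporter mRNA fluorescence; HepG2 with transient cis-promoter MRTUs, 24 h post-dose, RT-PCR plus capillary electrophoresis detection.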

Experiment [11] can be described thus: ATG_VDRE_CIS: Attagene CIS-FACTORIAL HepG2 Assay for human Vitamin D Receptor Element (VDRE) (AID 2282968). The settings on record: HepG2 VDRE cis-reporter transcription, actives raise or lower the signal. A digest of the protocol:
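Transient MRTU transfection of HepG2, 24 h compound exposure. Readout: reporter transcripts via RT-PCR and capillary electrophoresis, fluorescence. Bidirectional fit vs DMSO.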

The nature of experiment [12]: ATG_NF_kB_CIS: Attagene CIS-FACTORIAL HepG2 Assay for human Nuclear Factor Kappa B (NF-kB) (AID 2282991). The settings on record: HepG2 Attagene cis-factorial NF-kB reporter mRNA; actives raise or lower the signal. A digest of the protocol:
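Readout is reporter transcript level, gain or loss versus DMSO, measured 24 h post-dose via RT-PCR, fluorescent labelling and capillary electrophoresis. Human HepG2 liver cells carried transiently transfected CIS reporter constructs reflecting endogenous factors.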

Experiment [13] can be described thus: ATG_NRF2_ARE_CIS: Attagene CIS-FACTORIAL HepG2 Assay for human Nuclear Factor Erythroid 2 Related Factor 2 (NFR2) response to Antioxidant Response Elements (ARE) (AID 2282992). The note with it: HepG2 Attagene ARE/NRF2 reporter, transcription factor activity; actives raise or lower the signal. A digest of the protocol: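 Using transiently transfected HepG2 cells exposed for 24 h, reporter mRNA levels were determined by RT-PCR with fluorescent primer extension and capillary electrophoresis, analysed for gain or loss of signal against DMSO.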

In experiment [14] the target is Cellular tumor antigen p53 (Homo sapiens) (UniProt P04637). The experiment in a line: ATG_p53_CIS: Attagene CIS-FACTORIAL HepG2 Assay for human p53 Transcription Factor (AID 2282994). The note with it: HepG2 p53 cis-element reporter, Attagene mRNA; actives raise or lower the signal. A digest of the protocol: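 In HepG2 cells, reporter transcription units under cis-regulatory promoters were transiently introduced. Following 24 h treatment, RNA was processed to labelled, digested cDNA fragments read by capillary electrophoresis; fitting was bidirectional versus DMSO.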
Cellular tumor antigen p53 (Homo sapiens), sequence (P04637 whole entry, looked up, the tested form may be a part): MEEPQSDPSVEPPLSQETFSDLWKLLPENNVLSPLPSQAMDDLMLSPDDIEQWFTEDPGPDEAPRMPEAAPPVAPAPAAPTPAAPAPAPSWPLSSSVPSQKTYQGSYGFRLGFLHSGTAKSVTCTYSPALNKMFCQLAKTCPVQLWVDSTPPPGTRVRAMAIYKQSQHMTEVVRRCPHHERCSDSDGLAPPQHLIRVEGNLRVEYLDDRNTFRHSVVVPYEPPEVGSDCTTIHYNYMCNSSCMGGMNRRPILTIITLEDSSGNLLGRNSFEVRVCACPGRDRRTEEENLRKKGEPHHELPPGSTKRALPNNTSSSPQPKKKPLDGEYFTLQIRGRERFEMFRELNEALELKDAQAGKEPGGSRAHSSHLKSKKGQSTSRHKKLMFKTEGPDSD

In experiment [15] the target is Aryl hydrocarbon receptor (Homo sapiens) (UniProt P35869). The experiment in a line: ATG_Ahr_CIS: Attagene CIS-FACTORIAL HepG2 Assay for human Aryl Hydrocarbon Receptor (Ahr) (AID 2282930). The settings on record: HepG2 AhR cis-factorial reporter transcription; actives raise or lower the signal. A digest of the protocol:
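Read-out: reporter mRNA quantified by RT-PCR with fluorescent primer extension and capillary electrophoresis. Human HepG2 liver cells carried transfected cis-promoter reporter units and were exposed to chemical for 24 h; gain or loss fitted relative to DMSO.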

A short description of experiment [16]: ATG_FoxO_CIS: Attagene CIS-FACTORIAL HepG2 Assay for human Forkhead box O (FoxO) (AID 2282943). The settings on record: HepG2 Attagene cis-reporter, FoxO element, mRNA; actives raise or lower the signal. A digest of the protocol: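 Read-out: fluorescence of 6-FAM-labelled reporter cDNA fragments resolved by capillary electrophoresis. Transiently transfected HepG2 cells were dosed for 24 h; activity fitted in both directions relative to DMSO controls.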

The nature of experiment [17]: ATG_XTT_Cytotoxicity: Cytotoxicity Assessment in the Attagene TRANS-FACTORIAL HepG2 Assay (AID 2283584; active = hit-call score of the fitted dose curve at least 0.9, where 1 is the maximum;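 as to AC50: cells exposed to compound for 24 h before reading; active means loss of viability signal versus DMSO baseline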). A digest of the protocol:
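HepG2 human liver cells, transiently transfected with multiple GAL4-UAS reporter units, were dosed and read at 24 h by XTT as cell number. Loss of signal was fitted relative to DMSO negative control baseline.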

A short description of experiment [18]: ATG_AP_1_CIS: Attagene CIS-FACTORIAL HepG2 Assay for human Activator Protein 1 (AP-1) (AID 2282931). The settings on record: HepG2 Attagene cis-factorial AP-1 reporter mRNA; actives raise or lower the signal. A digest of the protocol: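 Readout is reporter transcript level from endogenous transcription factor activity, quantified by RT-PCR with fluorescent primer extension and capillary electrophoresis. Transiently transfected HepG2 cells, 24 h exposure. Curves fitted both directions versus DMSO.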

Experiment [19] can be described thus: ATG_SREBP_CIS: Attagene CIS-FACTORIAL HepG2 Assay for human Sterol Regulatory Element Binding (SREBP) (AID 2282962). The settings on record: HepG2 Attagene cis-factorial SREBP reporter, mRNA; actives raise or lower the signal. A digest of the protocol:
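In this cis-format assay, HepG2 liver cells express reporters controlled by promoter elements responsive to native transcription factors. Exposure lasts 24 h; reporter mRNA fluorescence from capillary electrophoresis gives the signal, fitted bidirectionally against DMSO.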

Experiment [20] can be described thus: ATG_BRE_CIS: Attagene CIS-FACTORIAL HepG2 Assay for human Bone Morphogenetic Protein (BMP) Response Element (BRE) (AID 2282933). The note with it: HepG2 BMP response element reporter, Attagene transcription factor profiling; actives raise or lower the signal. The essentials:
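Transient MRTU transfection of human HepG2 liver cells; 24 h compound treatment; total RNA isolated, reverse-transcribed, PCR-amplified, 6-FAM labelled, HpaI-cut, capillary electrophoresis. DMSO = negative control/baseline, bidirectional fit.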

Inconclusive results are not listed. Activity calls are given as the source filed them. The calls were made as follows, unless noted: active = hit-call score of the fitted dose curve at least 0.9, where 1 is the maximum; inactive = score below 0.9.

Hypoxia-inducible factor 1-alpha (Homo sapiens), sequence (Q16665 whole entry, looked up): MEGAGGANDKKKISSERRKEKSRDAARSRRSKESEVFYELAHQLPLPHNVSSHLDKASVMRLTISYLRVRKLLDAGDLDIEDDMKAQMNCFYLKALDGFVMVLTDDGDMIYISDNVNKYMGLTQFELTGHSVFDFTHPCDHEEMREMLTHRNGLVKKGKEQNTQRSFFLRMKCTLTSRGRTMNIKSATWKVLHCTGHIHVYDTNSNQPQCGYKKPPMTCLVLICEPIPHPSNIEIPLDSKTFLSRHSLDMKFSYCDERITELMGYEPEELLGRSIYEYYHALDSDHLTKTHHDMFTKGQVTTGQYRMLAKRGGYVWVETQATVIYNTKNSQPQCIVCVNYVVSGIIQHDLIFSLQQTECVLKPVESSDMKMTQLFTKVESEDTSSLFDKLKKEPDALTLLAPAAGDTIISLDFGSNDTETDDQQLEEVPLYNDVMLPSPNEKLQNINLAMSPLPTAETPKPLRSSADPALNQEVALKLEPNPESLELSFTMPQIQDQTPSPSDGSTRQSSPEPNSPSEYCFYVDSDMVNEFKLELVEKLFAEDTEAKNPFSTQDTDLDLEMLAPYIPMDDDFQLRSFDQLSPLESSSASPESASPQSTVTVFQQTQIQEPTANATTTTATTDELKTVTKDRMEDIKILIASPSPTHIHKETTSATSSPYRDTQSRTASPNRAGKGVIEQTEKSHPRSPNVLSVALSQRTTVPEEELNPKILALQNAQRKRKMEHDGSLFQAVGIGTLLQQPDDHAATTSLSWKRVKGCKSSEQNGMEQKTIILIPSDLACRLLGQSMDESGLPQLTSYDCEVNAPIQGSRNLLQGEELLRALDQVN
Hepatocyte nuclear factor 6 (Homo sapiens), sequence (Q9UBC0 whole entry, looked up): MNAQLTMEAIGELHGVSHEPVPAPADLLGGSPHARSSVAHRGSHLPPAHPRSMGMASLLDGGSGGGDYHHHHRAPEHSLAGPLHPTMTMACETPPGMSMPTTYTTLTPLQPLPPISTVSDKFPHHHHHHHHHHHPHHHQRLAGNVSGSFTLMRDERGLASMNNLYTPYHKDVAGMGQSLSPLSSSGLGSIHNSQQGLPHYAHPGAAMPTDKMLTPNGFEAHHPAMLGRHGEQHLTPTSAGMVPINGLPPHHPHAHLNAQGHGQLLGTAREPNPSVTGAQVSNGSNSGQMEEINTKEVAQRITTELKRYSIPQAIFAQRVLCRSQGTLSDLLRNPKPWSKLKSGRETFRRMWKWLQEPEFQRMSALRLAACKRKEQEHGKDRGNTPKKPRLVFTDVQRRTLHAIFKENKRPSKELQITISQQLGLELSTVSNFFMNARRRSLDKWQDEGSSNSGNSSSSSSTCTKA
Paired box protein Pax-6 (Homo sapiens), sequence (P26367 whole entry, looked up): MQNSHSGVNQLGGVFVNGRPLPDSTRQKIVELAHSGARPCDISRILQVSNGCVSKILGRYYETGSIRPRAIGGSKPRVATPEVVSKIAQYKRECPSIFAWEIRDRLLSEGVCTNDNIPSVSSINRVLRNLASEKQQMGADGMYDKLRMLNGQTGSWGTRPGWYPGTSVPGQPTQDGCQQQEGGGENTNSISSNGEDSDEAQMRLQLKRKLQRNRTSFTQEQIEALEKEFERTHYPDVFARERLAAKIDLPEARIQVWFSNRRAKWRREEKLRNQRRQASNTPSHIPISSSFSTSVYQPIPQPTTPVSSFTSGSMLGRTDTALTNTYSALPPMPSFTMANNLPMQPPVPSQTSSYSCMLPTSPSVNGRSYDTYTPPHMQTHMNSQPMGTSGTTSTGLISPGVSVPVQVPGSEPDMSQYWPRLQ
Aryl hydrocarbon receptor (Homo sapiens), sequence (P35869 whole entry, looked up): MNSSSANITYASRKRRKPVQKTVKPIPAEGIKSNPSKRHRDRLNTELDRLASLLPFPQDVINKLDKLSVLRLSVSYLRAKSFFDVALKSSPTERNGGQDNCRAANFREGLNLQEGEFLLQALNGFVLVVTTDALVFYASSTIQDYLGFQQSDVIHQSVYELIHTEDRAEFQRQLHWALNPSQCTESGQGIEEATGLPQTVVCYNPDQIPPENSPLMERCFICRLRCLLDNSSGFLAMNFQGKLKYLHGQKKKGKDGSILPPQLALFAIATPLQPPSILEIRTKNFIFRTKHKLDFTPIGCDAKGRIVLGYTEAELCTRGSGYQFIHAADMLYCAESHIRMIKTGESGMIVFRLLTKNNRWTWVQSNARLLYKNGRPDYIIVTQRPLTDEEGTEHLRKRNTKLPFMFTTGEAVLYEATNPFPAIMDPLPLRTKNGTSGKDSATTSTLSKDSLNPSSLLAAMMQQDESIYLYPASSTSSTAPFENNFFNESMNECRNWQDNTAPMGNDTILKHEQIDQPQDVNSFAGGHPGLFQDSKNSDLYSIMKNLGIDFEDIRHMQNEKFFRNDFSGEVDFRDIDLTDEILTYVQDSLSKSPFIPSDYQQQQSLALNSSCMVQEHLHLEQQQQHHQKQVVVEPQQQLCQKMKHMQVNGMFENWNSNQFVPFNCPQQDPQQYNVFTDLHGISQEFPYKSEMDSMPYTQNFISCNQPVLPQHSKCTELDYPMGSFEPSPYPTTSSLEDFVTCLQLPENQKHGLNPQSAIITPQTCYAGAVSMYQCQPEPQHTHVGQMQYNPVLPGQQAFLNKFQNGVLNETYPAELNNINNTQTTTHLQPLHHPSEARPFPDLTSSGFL
Heat shock factor protein 1 (Homo sapiens), sequence (Q00613 whole entry, looked up): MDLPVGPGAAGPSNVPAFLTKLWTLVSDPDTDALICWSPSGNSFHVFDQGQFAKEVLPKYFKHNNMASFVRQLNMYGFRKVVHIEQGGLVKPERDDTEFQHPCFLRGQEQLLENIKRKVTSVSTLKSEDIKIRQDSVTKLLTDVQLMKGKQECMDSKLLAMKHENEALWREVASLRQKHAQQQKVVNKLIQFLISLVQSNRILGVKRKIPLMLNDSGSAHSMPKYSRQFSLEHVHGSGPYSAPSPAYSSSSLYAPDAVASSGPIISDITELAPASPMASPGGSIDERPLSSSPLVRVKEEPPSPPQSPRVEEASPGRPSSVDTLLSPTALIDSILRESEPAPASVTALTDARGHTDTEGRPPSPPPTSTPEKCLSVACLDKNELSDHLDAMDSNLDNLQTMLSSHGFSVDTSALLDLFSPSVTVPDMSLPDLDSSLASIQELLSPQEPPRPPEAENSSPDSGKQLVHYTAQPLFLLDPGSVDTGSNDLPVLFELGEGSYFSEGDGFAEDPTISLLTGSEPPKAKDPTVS

For `COc1cc(OC)c(OC)cc1C=O`, the compound was called inactive in experiment [1], in [2], in experiment [3], in [4], in experiment [5] and in experiment [6]. The compound was called inactive in [7], in experiment [8], in [9], in [10], in [11] and in [12]. Moreover, the result in experiment [13] and in [14] was inactive.
One may read the AC50 as the midpoint of the concentration-response curve, whichever way the signal moves. With `O=[N+]([O-])O.O=[N+]([O-])O.[Cd]`, the AC50 in experiment [1] is 1.98 µM (active); in experiment [5], 11.1 µM (active); in [8], 1.42 µM (active); in [9], 351 nM (active); in [10], 1.79 µM (active); in experiment [13] it was 4.12 µM (active). Further, in experiment [17], the AC50 was 12.3 µM (active). Further, the result in [15], in experiment [3], in [16], in [6] and in [7] was inactive.
Consider `COCC(=O)N(c1c(C)cccc1C)N1CCOC1=O`, for which the compound was called inactive in experiment [1], in experiment [2], in experiment [18], in experiment [4], in experiment [5] and in [6]. The call in experiment [7], in experiment [8], in experiment [9], in experiment [10], in experiment [19] and in experiment [12] was inactive. Moreover, the result in experiment [13] and in [14] was inactive. Further, in experiment [11], the AC50 is 65.9 µM (active).
As for `COc1cc(OC)nc(Oc2cccc(Oc3nc(OC)cc(OC)n3)c2C(=O)O)n1`, the compound was called inactive in experiment [1], in experiment [18], in [20], in experiment [4], in [16] and in experiment [6]. In addition, the result in experiment [7], in experiment [8], in [9], in experiment [10], in [19] and in experiment [11] was inactive. Further, the outcome in experiment [12], in experiment [13] and in experiment [14] was inactive. Further, in [15], the AC50 was 57.5 µM (active).
For the compound `C=CCc1ccc(OC(=O)Cc2ccccc2)c(OC)c1`, the compound was classed as inactive in [1], in [15], in experiment [20], in experiment [3], in [5] and in experiment [6]. The call in experiment [7], in [8], in experiment [9], in [10], in experiment [19] and in experiment [14] was inactive. The call in experiment [17] was inactive. Also, the figures for the AC50 in experiment [11], in [12] and in [13] were 27.5 µM (active), 114 µM (active) and 11 µM (active), respectively.
Consider `[Cl-].[Cl-].[Cl-].[Yb+3]`, for which the compound was called inactive in [1], in experiment [15], in [20], in experiment [4], in experiment [16] and in [5]. The call in experiment [6], in experiment [7], in experiment [8], in experiment [9], in experiment [10] and in experiment [11] was inactive. Moreover, the compound was called inactive in experiment [13], in experiment [14] and in experiment [17].
